Activity calls are given as the source filed them. How the source made its calls: active means hit-call score of the fitted dose curve at least 0.9, where 1 is the maximum; inactive means score below 0.9.
Test: ATG_ISRE_CIS: Attagene CIS-FACTORIAL HepG2 Assay for human Interferon Regulatory Factor 1 (IRF1) binding to an Interferon-Stimulated Response Element (ISRE) (AID 2282948)
Settings: HepG2 ISRE cis-reporter (Attagene), mRNA transcription readout; actives raise or lower the signal
Outline: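 HepG2 cells transiently transfected with multiplexed cis-promoter reporter units; after 24 h compound exposure, reporter mRNA quantified by RT-PCR, FAM labelling, HpaI digestion and capillary electrophoresis. Bidirectional fit versus DMSO baseline.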

Structure (SMILES) | AC50 | outcome
O=C(Cl)C(F)(F)C(F)(F)C(F)(F)C(F)(F)C(F)(F)C(F)(F)C(F)(F)C(F)(F)F | 33.4 µM (active) | 
C=CC(F)(F)C(F)(F)C(F)(F)C(F)(F)C(F)(F)C(F)(F)C(F)(F)C(F)(F)F |  | inactive
CS(C)(=O)=O |  | inactive
O=C(O)C(F)(F)C(F)(F)C(F)(F)C(F)(F)C(F)(F)C(F)(F)C(F)(F)C(F)(F)C(F)(F)C(F)(F)C(F)(F)C(F)(F)F |  | inactive
O=C(O)C(F)(F)C(F)(F)C(F)(F)C(F)(F)F |  | inactive
Cc1ccc(S(=O)(=O)OCC(F)(F)C(F)(F)C(F)(F)C(F)(F)C(F)(F)C(F)F)cc1 |  | inactive
Cc1ccc(S(=O)(=O)NCl)cc1 |  | inactive
C=C(C)C(=O)OCC(F)(F)C(F)(F)C(F)(F)C(F)(F)C(F)(F)C(F)(F)C(F)(F)F |  | inactive
FC(F)(F)C(F)(F)C(F)(F)C(F)(F)C(F)(F)C(F)(F)CCS |  | inactive
CCCCCC=O |  | inactive
CCCCCCCCC(F)(F)C(F)(F)C(F)(F)C(F)(F)C(F)(F)C(F)(F)F |  | inactive
Cc1cc(C)cc(O)c1 |  | inactive
O=S(=O)(OCCOC(F)(F)F)C(F)(F)F |  | inactive

Test: ATG_M_32_CIS: Attagene CIS-FACTORIAL HepG2 Assay for M32 Transcription Factor (Internal Marker) (AID 2282949);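 further: background control marker of the multiplexed CIS panel rather than a real target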
Settings: HepG2 Attagene cis-factorial M32 reporter, mRNA; actives raise or lower the signal
Outline: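 Internal background marker read-out: RT-PCR/capillary electrophoresis fluorescence of reporter transcripts from transiently transfected HepG2 cells after 24 h chemical exposure. Activity fitted bidirectionally relative to DMSO negative control.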

Structure (SMILES) | outcome
Nc1ccc(S(=O)(=O)Nc2nccs2)cc1 | inactive
C=C(C)C(=O)OCC(F)(F)C(F)(F)C(F)(F)F | inactive
O=P(O)(O)OCCC(F)(F)C(F)(F)C(F)(F)C(F)(F)C(F)(F)C(F)(F)F | inactive
CC(=O)Nc1ccc(N=Nc2cc(C)ccc2O)cc1 | inactive
FC(F)(F)C(F)(F)C(F)(F)C(F)(F)CCI | inactive
CCc1c(Br)c(Br)c(Br)c(Br)c1Br | inactive
CC(C)(C)c1ccc(OC2CCCCC2O)cc1 (stereo not drawn) | inactive
CC(C)OC(=O)c1ccccc1C(=O)OC(C)C | inactive
OC[C@@H](O)[C@@H](O)[C@H](O)[C@@H](O)CO | inactive
CN(C)Cc1ccccc1O | inactive
CCc1ccc(C(c2ccc(CC)cc2)C(Cl)Cl)cc1 | inactive
CC(C)c1ccccc1N | inactive
C1COCCN1 | inactive
COC(=O)CCC(F)(F)C(F)(F)C(F)(F)C(F)(F)F | inactive
C=CC(=O)OCC(F)(F)C(F)(F)C(F)(F)C(F)(F)C(F)(F)C(F)(F)C(F)(F)F | inactive
O=S(=O)(O)c1ccc2ccccc2c1 | inactive
CCCCC(CC)COP(=O)(O)OCC(CC)CCCC (stereo not drawn) | inactive
COC(=O)C1CCC(C(=O)OC)CC1 (stereo not drawn) | inactive

Structure (SMILES) | outcome
Nc1cc(Cl)c(N)c(Cl)c1 | inactive
O=C(O)C(F)(F)C(F)(F)OC(F)(F)F | inactive
CC(C)=CCCC(C)CCOC(=O)C(C)C (stereo not drawn) | inactive
N=C(N)C(F)(F)C(F)(F)C(F)(F)C(F)(F)C(F)(F)C(F)(F)C(F)(F)F | inactive
O=C(Cl)C(F)(F)C(F)(F)C(F)(F)C(F)(F)C(F)(F)C(F)(F)C(F)(F)C(F)(F)F | inactive
C=CC(F)(F)C(F)(F)C(F)(F)C(F)(F)C(F)(F)C(F)(F)C(F)(F)C(F)(F)F | inactive
CS(C)(=O)=O | inactive
O=C(O)C(F)(F)C(F)(F)C(F)(F)C(F)(F)C(F)(F)C(F)(F)C(F)(F)C(F)(F)C(F)(F)C(F)(F)C(F)(F)C(F)(F)F | inactive
O=C(O)C(F)(F)C(F)(F)C(F)(F)C(F)(F)F | inactive
Cc1ccc(S(=O)(=O)OCC(F)(F)C(F)(F)C(F)(F)C(F)(F)C(F)(F)C(F)F)cc1 | inactive
Cc1ccc(S(=O)(=O)NCl)cc1 | inactive
C=C(C)C(=O)OCC(F)(F)C(F)(F)C(F)(F)C(F)(F)C(F)(F)C(F)(F)C(F)(F)F | inactive
FC(F)(F)C(F)(F)C(F)(F)C(F)(F)C(F)(F)C(F)(F)CCS | inactive
CCCCCC=O | inactive
CCCCCCCCC(F)(F)C(F)(F)C(F)(F)C(F)(F)C(F)(F)C(F)(F)F | inactive
Cc1cc(C)cc(O)c1 | inactive
O=S(=O)(OCCOC(F)(F)F)C(F)(F)F | inactive
